The source of these data is the supplement of paper PMC10732440.

± gives the standard deviation of the averaged measurements.

For one test, the system named is Caenorhabditis elegans N2 infected with Nematocida parisii ERTm1. The test can be described thus: progeny production relative to DMSO uninfected control; higher = more progeny despite microsporidia infection (inhibition of infection with low host toxicity). Conditions: infection time 6 days; 40 µM. The method, then:
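Bleach-synchronised C. elegans N2 L1 larvae (100 per well) were grown in 96-well plates in K-medium with 5x E. coli OP50 and 15,000 N. parisii spores/uL, plus Pandemic Response Box compound at 100 uM or 40 uM (1% DMSO), for 6 days at 21 C with shaking. Worms were stained with Rose Bengal, scanned on a flatbed scanner and counted with WorMachine. Progeny production is given as % of the DMSO uninfected control (triplicate wells), so higher values mean the compound restores progeny despite infection.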
`Nc1c(C(=O)NCc2ccco2)c2nc3ccccc3nc2n1CCN1CCCCC1` showed a progeny production of 6.14 ± 2.6%.
Regarding `COc1ccccc1CN[C@H]1C2CCN(CC2)[C@H]1C(c1ccccc1)c1ccccc1`, the progeny production was 8.71 ± 4.8%.
The same measure, in the same setting: for `NC1(C(=O)O)CCP(=O)(O)CC1` (centres undefined) the value was 2.95 ± 1.1%; for `CN1C(=O)C(c2ccccc2)C(=O)N(c2ccccc2)c2cc(C(F)(F)F)ccc21` (centres undefined), 3.86 ± 0.4%; for `O=C(NC12CC3CC(CC(C3)C1)C2)c1cc2ccccc2[nH]1`, 6.55 ± 3.2%.
Same read-out and setting: the figure for `C[N+]1(C)CCCC(OC(=O)C(O)(c2ccccc2)c2ccccc2)C1` (centres undefined) is 12.7 ± 11%; for `C[C@@]1(O)[C@H](O)[C@@H](CO)O[C@H]1n1ccc2c(N)ncnc21` it is 7.31 ± 1.5%; for `CCN1CCN(Cc2nc3ccc([N+](=O)[O-])cc3c(=O)n2-c2ccccc2F)CC1` it is 6.53 ± 2.2%.
Compound `COc1cc(C(C)(C)CCCC(C)C)cc(OC)c1OC` gave a progeny production of 5.3 ± 1.8%.
Still for that read-out and setting: the figure for `COC(=O)Nc1nc2ccccc2[nH]1` is 9.55 ± 1.4%; for `CC(C)Oc1cccc(NC(=O)c2ccccc2C(F)(F)F)c1` it is 3.26 ± 1%.
On the same count and under the same terms, for `CCCCc1ccc(C(=O)O)nc1` the value was 3.89 ± 0.63%.

The test is the same for the next values; noted with them: infection time 6 days; 100 µM.
For `Nc1c(C(=O)NCc2ccco2)c2nc3ccccc3nc2n1CCN1CCCCC1`, the progeny production turned out to be 8.06 ± 4%.
On the same count and under the same terms, for `COc1ccccc1CN[C@H]1C2CCN(CC2)[C@H]1C(c1ccccc1)c1ccccc1` the value was 16.1 ± 5.7%.
Still for that read-out and setting: the figure for `NC1(C(=O)O)CCP(=O)(O)CC1` (centres undefined) is 16.6 ± 16%; for `CN1C(=O)C(c2ccccc2)C(=O)N(c2ccccc2)c2cc(C(F)(F)F)ccc21` (centres undefined) it is 8.44 ± 2%.
The same measure, in the same setting: the figure for `O=C(NC12CC3CC(CC(C3)C1)C2)c1cc2ccccc2[nH]1` is 5.96 ± 4%.
`C[N+]1(C)CCCC(OC(=O)C(O)(c2ccccc2)c2ccccc2)C1` (centres undefined) had a progeny production of 4.14 ± 1.8%.
Still for that read-out and setting: for `C[C@@]1(O)[C@H](O)[C@@H](CO)O[C@H]1n1ccc2c(N)ncnc21` the value was 15.4 ± 2%; for `CCN1CCN(Cc2nc3ccc([N+](=O)[O-])cc3c(=O)n2-c2ccccc2F)CC1`, 16.4 ± 6.8%.
Take `COc1cc(C(C)(C)CCCC(C)C)cc(OC)c1OC`: the progeny production came to 12.1 ± 4.9%.
On the same count and under the same terms, for `COC(=O)Nc1nc2ccccc2[nH]1` the value was 19.7 ± 17%.
With `CC(C)Oc1cccc(NC(=O)c2ccccc2C(F)(F)F)c1`, the progeny production is 18.9 ± 12%.
Same read-out and setting: the figure for `CCCCc1ccc(C(=O)O)nc1` is 18.3 ± 10%.
